From PubChem BioAssay (NCATS)
Inconclusive results are not listed. Entries that show only a call come without a potency. Unmarked numbers belong to inactive results. Activity calls are given as the source filed them. The call rests on the fitted dose curve; in most records, active means well fitted curve in the direction sought with a large enough effect; inconclusive means small, poorly fitted or top-dose-only effect, or another doubt; inactive means no such curve, though single readings can be large; an effect the other way counts as inactive or inconclusive.

Legend:
[1] = molecular target: Rap guanine nucleotide exchange factor 3 (Homo sapiens) (UniProt O95398); test: Confirmatory qHTS for antagonist of cAMP-regulated guanine nucleotide exchange factor 3 (EPAC1) (AID 1645880); details: EPAC1 Rap1B-BODIPY-GDP exchange, fluorescence; activity, negative = inhibition: at 115 µM (top of the series); further: nearly all actives have a fitted effect of over 55% in size; further: potency means the concentration at half of the fitted maximal effect
Summary of the method: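 Released BODIPY-GDP fluoresces less than Rap1-bound BODIPY-GDP; the signal is followed at 480/540 nm at 5-min intervals over 30 min, after 5 min at room temperature. Reactions contain 100 nM EPAC1, 250 nM RAP1B-BODIPY-GDP and 50 uM GDP; results are normalized to ATA and DMSO.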

[2] = molecular target: Rap guanine nucleotide exchange factor 3 (Homo sapiens) (UniProt O95398); test: Confirmatory qHTS for agonist of cAMP-regulated guanine nucleotide exchange factor 3 (EPAC1) (AID 1645881); further: nearly all actives have a fitted effect of over 75% in size; further: potency means the concentration at half of the fitted maximal effect;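 on activation: EPAC1 catalysed release of BODIPY-GDP from Rap1B seen as fluorescence loss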
[3] = molecular target: Rap guanine nucleotide exchange factor 4 (Homo sapiens) (UniProt Q8WZA2); test: Confirmatory qHTS for agonist of cAMP-regulated guanine nucleotide exchange factor 4 (EPAC2) (AID 1645884);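 further: nucleotide exchange releases bodipy-GDP from Rap1 and this lowers its fluorescence; nearly all actives have a fitted effect of over 65% in size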; further: potency means the concentration at half of the fitted maximal effect
[4] = molecular target: Rap guanine nucleotide exchange factor 3 (Homo sapiens) (UniProt O95398); test: Counterscreen qHTS for antagonist of cAMP-regulated guanine nucleotide exchange factor 3 (EPAC1) (AID 1645888)
Summary of the method: (§1)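 Measured: fluorescence of BODIPY-GDP bound to Rap1B, which falls as exchange proceeds. Conditions include 50 uM competing GDP, 5 and 30 min reads, and a later cAMP challenge for antagonist detection.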

[5] = molecular target: Rap guanine nucleotide exchange factor 3 (Homo sapiens) (UniProt O95398); test: Counterscreen qHTS for agonist of cAMP-regulated guanine nucleotide exchange factor 3 (EPAC1) (AID 1645889); further: nearly all actives have a fitted effect of over 40% in size; further: potency means the concentration at half of the fitted maximal effect
Summary of the method: as §1

Rap guanine nucleotide exchange factor 4 (Homo sapiens), sequence (Q8WZA2 whole entry, looked up): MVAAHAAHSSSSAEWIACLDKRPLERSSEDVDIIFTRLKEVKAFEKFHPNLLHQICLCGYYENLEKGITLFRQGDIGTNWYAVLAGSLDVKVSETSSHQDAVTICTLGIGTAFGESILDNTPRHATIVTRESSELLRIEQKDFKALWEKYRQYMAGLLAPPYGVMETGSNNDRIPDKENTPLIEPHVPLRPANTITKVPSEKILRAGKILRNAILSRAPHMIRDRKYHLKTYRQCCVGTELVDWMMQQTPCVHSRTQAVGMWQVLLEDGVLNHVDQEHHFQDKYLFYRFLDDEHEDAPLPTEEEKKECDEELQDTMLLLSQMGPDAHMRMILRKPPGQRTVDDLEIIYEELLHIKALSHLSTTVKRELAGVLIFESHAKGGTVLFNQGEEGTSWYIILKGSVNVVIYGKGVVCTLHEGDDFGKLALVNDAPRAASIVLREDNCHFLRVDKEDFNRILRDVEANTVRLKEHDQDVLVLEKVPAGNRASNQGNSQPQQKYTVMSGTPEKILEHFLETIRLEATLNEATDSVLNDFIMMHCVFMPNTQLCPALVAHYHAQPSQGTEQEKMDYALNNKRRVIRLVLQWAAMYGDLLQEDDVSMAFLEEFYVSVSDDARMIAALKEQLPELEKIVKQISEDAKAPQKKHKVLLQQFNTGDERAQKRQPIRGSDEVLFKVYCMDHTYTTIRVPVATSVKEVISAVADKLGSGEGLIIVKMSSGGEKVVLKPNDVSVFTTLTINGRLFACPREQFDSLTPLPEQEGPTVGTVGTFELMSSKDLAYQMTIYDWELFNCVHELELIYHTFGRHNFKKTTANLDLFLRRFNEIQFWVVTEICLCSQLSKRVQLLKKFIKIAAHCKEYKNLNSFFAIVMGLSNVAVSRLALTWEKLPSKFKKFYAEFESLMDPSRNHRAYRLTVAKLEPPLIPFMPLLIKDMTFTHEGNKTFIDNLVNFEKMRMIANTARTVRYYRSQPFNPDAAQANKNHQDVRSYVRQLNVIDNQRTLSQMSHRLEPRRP
Rap guanine nucleotide exchange factor 3 (Homo sapiens), sequence (O95398 whole entry, looked up): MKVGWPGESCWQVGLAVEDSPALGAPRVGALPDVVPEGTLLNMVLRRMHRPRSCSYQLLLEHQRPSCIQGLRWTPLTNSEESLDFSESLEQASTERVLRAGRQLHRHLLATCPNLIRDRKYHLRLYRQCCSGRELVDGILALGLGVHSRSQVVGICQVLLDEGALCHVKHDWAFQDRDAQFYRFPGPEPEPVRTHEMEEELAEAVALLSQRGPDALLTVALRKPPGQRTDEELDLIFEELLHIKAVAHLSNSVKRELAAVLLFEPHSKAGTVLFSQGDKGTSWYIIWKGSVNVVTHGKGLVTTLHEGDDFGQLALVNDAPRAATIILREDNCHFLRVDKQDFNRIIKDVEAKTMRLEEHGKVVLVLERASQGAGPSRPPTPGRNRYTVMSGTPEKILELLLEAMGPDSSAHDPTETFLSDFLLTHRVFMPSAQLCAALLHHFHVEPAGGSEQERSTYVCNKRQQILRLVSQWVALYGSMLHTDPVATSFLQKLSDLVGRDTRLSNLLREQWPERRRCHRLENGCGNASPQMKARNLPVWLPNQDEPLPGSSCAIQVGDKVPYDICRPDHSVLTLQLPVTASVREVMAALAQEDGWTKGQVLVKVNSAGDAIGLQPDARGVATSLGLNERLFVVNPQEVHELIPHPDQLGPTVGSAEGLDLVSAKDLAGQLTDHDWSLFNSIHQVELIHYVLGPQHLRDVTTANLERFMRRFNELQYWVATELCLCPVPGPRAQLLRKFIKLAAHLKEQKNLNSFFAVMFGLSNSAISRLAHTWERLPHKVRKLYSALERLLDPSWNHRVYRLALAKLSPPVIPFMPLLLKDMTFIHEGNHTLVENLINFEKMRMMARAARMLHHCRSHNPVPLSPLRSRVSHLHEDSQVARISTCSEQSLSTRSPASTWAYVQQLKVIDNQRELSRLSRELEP

Row | Structure (SMILES) | Potency [1] | Potency [2] | Potency [3] | Potency [4] | Potency [5] | activation [3] | activity change, negative = inhibition [4] | activation [5]
1 | CCCc1cc(=O)oc2cc(C)cc(OCC(=O)N[C@@H](CSCc3ccccc3)C(=O)O)c12 | inactive | inactive | inactive | inactive | inactive |  |  | 
2 | CCOC(=O)c1c(-c2ccccc2)oc2ccc(OCC)cc12 | inactive | inactive | inactive | inactive | inactive |  |  | 
3 | O=C(N/N=C/c1ccccc1O)c1ccc2c(c1)OCO2 | inactive | inactive | inactive | inactive | inactive |  |  | 
4 | CC1CCN(c2ccc3c(c2)S(=O)(=O)c2cccc(C(=O)NC4CCCCC4)c2C3=O)CC1 | inactive | 89.1 µM (active) | 100 µM (active) | inactive | 50.1 µM (active) |  |  | 
5 | Cc1onc(-c2ccccc2)c1C(=O)N1CCc2ccccc21 | inactive | inactive |  |  |  | 1.91% [at 17.1 µM, percent relative to cAMP agonist control] | -17.7% [at 30.8 µM] | 18.4% [at 30.8 µM]
6 | O=[N+]([O-])c1cc(/C=N/O)ccc1Oc1ccccc1Cl | inactive | inactive | inactive | inactive | inactive |  |  | 
7 | Cc1ccc2nc(N3C(=O)C(O)=C(C(=O)c4ccc(C)o4)C3c3ccc(O)cc3)sc2c1 (stereo not given) | 37.9 µM (active) | inactive | inactive | inactive | inactive |  |  | 
8 | Nc1nc2c(ncn2[C@@H]2O[C@H](CNS(=O)(=O)N3CCCC3)[C@@H](O)[C@H]2O)c(=O)[nH]1 | inactive | inactive | inactive | inactive | inactive |  |  | 
9 | CC(C)CSC1=NSC2=NC(=O)/C(=C\c3coc4ccccc4c3=O)C(=N)N12 | inactive | inactive | 112 µM (active) | inactive | inactive |  |  | 
10 | COc1cccc(-c2nc(CS(=O)(=O)CC(=O)N3CCN(C)CC3)c(C)o2)c1 | inactive | inactive | inactive | inactive | inactive |  |  | 
11 | O=C(CN1C(=O)NC2(CCCC2)C1=O)Nc1nc2c(F)cc(F)cc2s1 | inactive | inactive | inactive | inactive | inactive |  |  | 
12 | C#CCOc1nc(C)cc(C)c1S(=O)(=O)c1ccccc1C | inactive | inactive |  |  |  | -13.7% [at 17.1 µM, percent relative to cAMP agonist control] | -7.83% [at 30.8 µM] | -3.33% [at 30.8 µM]
13 | CC1CN(C(=O)CCC(=O)NCc2ccc(F)cc2)c2ccccc2S1 (stereo not given) | inactive | inactive |  |  |  | -4.63% [at 17.1 µM, percent relative to cAMP agonist control] | -2.67% [at 30.8 µM] | 31.5% [at 30.8 µM]
14 | CCOc1nc(-c2ccccc2)c2cc(C)ccc2n1 | inactive | inactive | inactive | inactive | inactive |  |  | 
15 | COc1cc(/C=C(\C#N)c2nc3ccccc3s2)cc([N+](=O)[O-])c1O | 16.9 µM (active) | inactive | inactive | inactive | inactive |  |  | 
16 | CN(C)c1ccc(/C=C(\C#N)c2ccccn2)cc1 | inactive | inactive | inactive | inactive | inactive |  |  | 
17 | CN(CCC#N)C(=O)COC(=O)c1c2c(nc3ccccc13)/C(=C\c1ccco1)CC2 | 9.53 µM (active) | inactive | inactive | inactive | inactive |  |  | 
18 | Cc1nc(N(C)C)c2sc(=S)n(Cc3ccccc3)c2n1 | inactive | inactive |  |  |  | 11.2% [at 17.1 µM, percent relative to cAMP agonist control] | -16.2% [at 30.8 µM] | 9.98% [at 30.8 µM]
19 | COc1ccc(C2N(c3ccc(Cl)cc3)N=C(C(C)=O)N(C)N2C(C)=O)cc1 (stereo not given) | inactive | inactive |  |  |  | 11.9% [at 17.1 µM, percent relative to cAMP agonist control] | -11.6% [at 30.8 µM] | 29.6% [at 30.8 µM]
20 | COc1ccc(-c2csc3ncn(-c4ccc(C)cc4)c(=O)c23)cc1OC | inactive | inactive | inactive | inactive | inactive |  |  | 
21 | COc1ccc(C(=O)n2c(-c3ccco3)nc3ccccc32)cc1 | inactive | inactive |  |  |  | 7.17% [at 17.1 µM, percent relative to cAMP agonist control] | -27.8% [at 30.8 µM] | 10% [at 30.8 µM]
22 | CCC(CC)NC(=O)c1ccccc1Oc1ccccc1 | inactive | inactive |  |  |  | 3.85% [at 17.1 µM, percent relative to cAMP agonist control] | 6.83% [at 30.8 µM] | 13.2% [at 30.8 µM]
23 | O=C(Cc1ccc(Br)cc1)N(Cc1ccccc1)c1ccccn1 | inactive | inactive | inactive | inactive | inactive |  |  | 
24 | COC(=O)C1=C(C)N(CCCC(=O)O)C(=O)NC1c1ccc(-c2ccccc2)cc1 (stereo not given) | inactive | inactive | inactive | inactive | inactive |  |  | 
